# Measurements: PubChem BioAssay AID492952 (Southern Research Specialized Biocontainment Screening …, 2010)
# The campaign covered roughly 2,300 compounds. About 1,500 (65%) were called active. The set was probably picked from earlier hits. The list shows a part of the results. Entries with a potency or affinity are not part of this list. Unmarked numbers belong to inactive results. The rule behind the calls is not given here.
# Assay: replicating M. tuberculosis growth inhibition, dose response, non-replicating M. tuberculosis project, H37Rv (AID 492952);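 note: Mycobacterium tuberculosis grown in culture; growth inhibition read after a week of incubation; 0% = bacteria alone untreated and 100% = bacteria with high antibiotic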
# Settings: series mostly up to 50 µM; inhibition: at the top concentration
row,SMILES,inhibition
1,CC(C)N1CCc2c(sc(NC(=O)CCS(=O)(=O)c3ccccc3)c2C#N)C1,-6.18%
2,CSC1=NSC2=NC(=O)/C(=C\c3cccs3)C(=N)N12,0.71%
3,N=C1/C(=C\c2coc3ccccc3c2=O)C(=O)N=C2SC=CN12,3.33%
4,O=C(CCSc1ccc(Cl)cc1)Nc1cccnc1,0.63%
5,COc1ccc(C(=O)CC(=O)C(=O)NCCc2cccc(C)c2)cc1,8.12%
6,c1cncc(-c2noc(CC3CCCCC3)n2)c1,-0.36%
7,CC[n+]1c(/C=C(\C)Nc2ccccc2)sc2ccccc21,10.4%
8,Cc1nnc(C)n1/N=C/c1cc(Br)cc(Br)c1O,-2.48%
9,COc1cc(C2C3=C(CC(C)(C)CC3=O)OC(N)=C2[N+](=O)[O-])ccc1O (stereo unspecified),3.24%
10,CCOC(=O)CC(NS(=O)(=O)Cc1ccccc1)c1ccc(C)cc1 (stereo unspecified),1.94%
11,COc1ccc(NC(=O)c2nc3ccccc3s2)cc1,-0.19%
12,COc1cccc(NC(=O)c2ccc(C(=O)c3ccccc3)o2)c1,-2.29%
13,CCOc1ccc(NC(=O)c2nnn(CC(=O)Nc3ccccc3OC)c2N)cc1,2.2%
14,O=S(=O)(c1ccc(OCC2CO2)cc1)c1ccc(OCC2CO2)cc1 (stereo unspecified),-2.76%
15,COC(=O)COc1ccc(S(=O)(=O)N2CCN(c3ccccc3F)CC2)cc1,4.73%
16,Cc1ccc(CC(=O)N2CCN(c3ccc([N+](=O)[O-])cc3)CC2)cc1,-1.43%
17,O=C(NNC(=O)c1cccs1)c1ccc(Br)o1,-8.17%
18,O=C(Nc1ccc(N2CCN(C(=O)c3ccco3)CC2)c(Cl)c1)c1cccs1,0.19%
19,O=C(c1cccs1)N1CCN(c2ccc(Cl)cc2)CC1,1.37%
20,Cc1ccc(-c2nnc(-c3ccccc3)o2)cc1,3.49%
21,Cc1nc2ccc(OC(=O)c3ccccc3)cc2s1,29.8%
22,O=C(COC(=O)CCC(=O)c1ccc(F)cc1)Nc1ccc(F)cc1F,-1.72%
23,O=C(NNC(=O)c1ncc(Cl)c(Cl)c1Cl)c1ccc(F)cc1,5.84%
24,O=C1c2ccccc2CC1Sc1nnc(-c2ccncc2)o1 (stereo unspecified),11.4%
25,CCOc1ccccc1NC(=O)COn1nnc2ccc(Cl)cc21,-4.11%

row,SMILES,inhibition
1,C/C(=N\NC(=O)c1cccc(Cl)c1)C1C(=O)c2ccccc2C1=O,0.13%
2,O=C(Nc1ccc(Cl)cc1Cl)c1cccc(N2C(=O)C=CC2=O)c1,14.2%
3,O=S(=O)(CCN1CCN(c2ccccn2)CC1)c1ccc(Cl)cc1Cl,2.07%
4,CC(=O)c1ccc(-c2nnc(CCC(=O)N(C)Cc3cccc4cnccc34)o2)s1,-1.47%
5,O=C(COc1cccc2ccccc12)Nc1ccc(Cl)cc1C(=O)O,5.34%
6,CCOC(=O)c1csc(COc2ccccc2Cl)n1,-1.18%
7,N=c1oc2ccc(Cl)cc2cc1C(=O)NC1CCCCCC1,2.7%
8,CCOc1cccc2cc(C(=O)NC(C)c3ccccc3)c(=N)oc12 (stereo unspecified),3.19%
9,O=C(Nc1nccs1)c1ccc(COc2ccc(Cl)cc2)o1,-1.74%
10,CCOC(=O)NC(=O)COC(=O)CCCSc1nc2ccccc2s1,6.54%
11,CCOC(=O)C(=O)Cc1nc2ccccc2s1,2.3%
12,CCNC(=O)NC(=O)C(C)OC(=O)CCCSc1nc2ccccc2s1 (stereo unspecified),3.89%
13,CC(C)CNc1nc(=S)nc(N(C)C)[nH]1,1.1%
14,COc1ccc(S(=O)(=O)NCc2ccc3c(c2)cc(C)n3C)cc1,7.34%
15,COc1ccc2cc(C(=O)NCc3ccccc3CN3CCCC3)ccc2c1,29.6%
16,CC(NC(=O)OCc1ccccc1)c1ccccc1 (stereo unspecified),-0.48%
17,CCOC(=O)c1c(-c2ccccc2)csc1NC(=O)CCN1CCOCC1,2.4%
18,CCCCn1nnc(NC(=O)COc2ccc(Cl)c(C)c2)n1,12.5%
19,O=c1c2c([N+](=O)[O-])cc([N+](=O)[O-])cc2nc2ccccn12,17.1%
20,COc1cc(Cl)cc(/C=N/NC(N)=O)c1O,2.23%
21,CCSc1nc(O)c(C2OC(=O)c3c2ccc(OC)c3OC)c(=O)n1-c1ccccc1 (stereo unspecified),-2.58%
22,NCCNc1ccc([N+](=O)[O-])c2cccnc12,6.01%
23,C/C(=N\NC(=O)c1ccco1)c1cc(Cl)sc1Cl,2.82%
24,C/C(=N/NC(=O)c1ccco1)c1ccc(Br)s1,-2.18%
25,Cc1cccnc1NC(=O)COc1ccc2oc3c(c2c1)CCCC3,2.59%

row,SMILES,inhibition
1,CCOC(=O)N1CCN(c2cc(C)c([N+](=O)[O-])cc2F)CC1,0.99%
2,Cc1ccc(NC(=O)c2noc(C(C)C)c2[N+](=O)[O-])cc1,5.61%
3,Cc1ccnc(-n2sc3ccccc3c2=O)n1,-1.3%
4,O=c1ccn(-c2ccccc2)[nH]1,4.15%
5,COc1ccc(OCc2n[nH]c(=S)o2)cc1,-6.5%
6,O=c1oc(-c2ccccc2[N+](=O)[O-])nc2ccccc12,5.42%
7,C=CC(=O)Oc1ccc(N2Cc3ccccc3C2=O)cc1,-13.4%
8,CN1CCN(Cc2cc(C(C)(C)C)c(O)c(C(C)(C)C)c2)CC1,0.19%
9,CCCN1C(=O)SC(CC(=O)Nc2ccccc2)C1=O (stereo unspecified),-14.1%
10,CCCn1c(O)c(N=NC(=O)c2ccco2)c2ccccc21,-4.81%
11,CCCCn1c(N)c(-c2nc3ccccc3o2)c2c([N+](=O)[O-])nn(CC)c(=O)c21,-4.02%
12,C/C(=N\NC(=O)c1ccccc1)c1nc2ccccc2n1C,5.23%
13,Cc1cc(C)c(OCC(=O)Nc2nnc(-c3ccco3)o2)c(C)c1,28.4%
14,Cc1cccc(CSc2nnc(-c3ccco3)o2)c1,9.12%
15,CN(/N=C/c1ccc([N+](=O)[O-])o1)c1ccccc1,6.49%
16,CC1=CN2C(=N)/C(=C/c3ccc([N+](=O)[O-])o3)C(=O)N=C2S1,3.33%
17,Cc1cc(C)n(-c2ccc(C(=O)OCC(=O)Nc3cc(Cl)ccc3[N+](=O)[O-])cc2)n1,0.57%
18,COC(=O)C1=C(C)N(CC2CC2)C(=NCc2cccc(Cl)c2)N[C@H]1c1ccccc1,16.6%
19,CCCC(C)C(=O)Nc1ccc(Cl)cn1 (stereo unspecified),1.28%
20,CC(C(=O)OCC(=O)c1ccccc1)N1C(=O)C2C3CCC(C3)C2C1=O (stereo unspecified),-2.54%
21,CC(Cc1ccccc1Sc1ccccc1)N(C)C (stereo unspecified),5.59%
22,CN1CCN(/N=C/c2ccc(-c3ccc([N+](=O)[O-])cc3Cl)o2)CC1,1.44%
23,Cc1ccc(-c2ccc(/C=N/NC(=O)CN3CCCC3)o2)cc1Cl,8.7%
24,COc1ccc(Cl)cc1N=Cc1c(O)c2ccccc2oc1=O,2.85%
25,COc1ccccc1-n1c(=O)oc2ccc(Cl)cc2c1=O,0.52%

row,SMILES,inhibition
1,O=C(N[C@@H]1C[C@H]2CC[C@@H]1C2)c1ccco1,-3.89%
2,O=C(N/N=C\c1ccccc1OCc1ccccc1)c1ccco1,2.01%
3,Cc1ccc(C(=O)NCCOc2cccc(C)c2)cc1,10.5%
4,CCN1CCN(C(=O)CN(Cc2ccccc2)S(C)(=O)=O)CC1,3.47%
5,O=C1CC(N2CCN(Cc3ccccc3)CC2)C(=O)N1CCc1ccccc1 (stereo unspecified),-2.14%
6,CCCCNC(=O)N1CCc2ccccc2C1,2.06%
7,O=C(NCc1ccccc1CN1CCCC1)c1cc2ccccc2o1,-1.3%
8,O=C(CCS(=O)(=O)Cc1ccccc1)Nc1ncc([N+](=O)[O-])s1,6.12%
9,O=C(N/N=C/c1c(O)ccc2ccccc12)c1ccc(Br)o1,-8.28%
10,CCCCN(C)C(=O)c1cc2cc3ccc(OC)cc3nc2s1,13.3%
11,O=C(CNC(=O)c1ccccc1F)OCc1csc(-c2ccccc2)n1,0.12%
12,CCCOC(=O)c1ccc(OC(=O)c2ccco2)cc1,12%
13,O=C(NCC1CCCCC1)c1ccco1,-0.2%
14,C/C(=N/NC(=O)c1cccc(C)c1)c1c(O)cc(C)oc1=O,17.8%
15,COc1cccc(NC(=O)c2ccc(-c3ccc([N+](=O)[O-])cc3)o2)c1,24.3%
16,O=C(Nc1ncc([N+](=O)[O-])s1)c1cccs1,6.4%
17,O=C1/C(=C\c2ccco2)SC(=S)N1c1ccc(O)cc1,8.77%
18,Cc1c(Cl)cccc1NC(=O)C1COc2ccccc2O1 (stereo unspecified),6.98%
19,O=C(NNC1=C(C(=O)C(F)(F)F)CCC1)c1ccccc1Cl,5.77%
20,Cc1ccccc1C(=O)NNc1ccc([N+](=O)[O-])cc1,-3.91%
21,O=C(COc1ccc2ccccc2c1)N1CCCC1,-4.79%
22,O=C(c1cccc2cccc(O)c12)N1CCCCC1,7.84%
23,Cc1ccc(C(=O)N/N=C/c2cccc3ccccc23)cn1,-2.22%
24,CCN(CC)CCSc1nnc2c3cc(C)ccc3n(Cc3ccccc3)c2n1,27%
25,Cc1ccc(NC(=O)C2CC2c2ccccc2)cc1 (stereo unspecified),-6.03%

row,SMILES,inhibition
1,O=C(CCSc1nnc(-c2ccncc2)o1)Nc1cccc(Cl)c1,22.7%
2,Cc1nnc(SCCC(=O)Nc2ccc(Cl)cc2)o1,0%
3,N#Cc1ccc(CSc2nnc(-c3cccnc3)o2)cc1,2.49%
4,CCOC(=O)CN1NC2(CCC(C)CC2)NC1=S (stereo unspecified),1.45%
5,O=c1c2c([N+](=O)[O-])cc([N+](=O)[O-])cc2sn1-c1ccc(Br)cc1,-3.61%
6,O=[N+]([O-])c1ccc2nc(SCc3cn4cc(Cl)ccc4n3)[nH]c2c1,-1.37%
7,Cc1nc2ccc(Cl)cc2nc(C)/c1=N\O,18.5%
8,O=c1c2cc(Cl)ccc2nc(-c2ccccc2Cl)n1O,2.14%
9,O=C(NNc1nc2ccccc2s1)c1ccc(F)cc1,10.5%
10,CC(C)CCC1=NN(C(=O)c2ccco2)C(O)(C(F)(F)F)C1 (stereo unspecified),-0.92%
11,CCOC(=O)C1(CC2CCCCO2)CCN(Cc2nccn2-c2ccc(OC)cc2)CC1 (stereo unspecified),3.85%
12,CCCCNS(=O)(=O)c1ccc(OCC(=O)OC)cc1,0.69%
13,NNC(=O)COc1cccc(Oc2ccccc2)c1,11.4%
14,C=CCOC(=O)c1ccc(-n2cnc(C)n2)nc1,18.1%
15,COC(=O)c1ccc(OCC(=O)c2cccc(OC)c2)cc1,1.08%
16,CCn1cc(/C=N\NC(=O)c2ccc(F)cc2)cn1,-0.27%
17,O=C(c1cc(F)ccc1F)C1CCCN(Cc2ccc3nonc3c2)C1 (stereo unspecified),6.97%
18,Cc1ccc(NC(=S)C2=C(O)c3sccc3N(C)S2(=O)=O)cc1,1.4%
19,COc1ccc(CC(=O)Nc2nccs2)cc1OC,-15.2%
20,O=C(Nc1sc2c(c1C(=O)O)CCCCC2)c1ccccc1F,1.46%
21,N#Cc1ccsc1NC(=O)c1ccc(Cl)c([N+](=O)[O-])c1,-1.52%
